Bioassay records deposited in PubChem BioAssay by National Center for Advancing Translational Sciences (NCATS).
HepG2 viability – HepG2 cytotoxicity, counter-screen for TGF-b inhibitors; HepG2 CAGA-GFP viability, ATP luminescence, 18 h; Potency, µM (series often up to 46.1 µM), hits mostly cytotoxic; 410,000 compounds, 0.76% hits
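CellTiter-Glo luminescence gave cytotoxicity after 18 hours at 37 degrees C. The cells were HepG2 CAGA-GFP in 1% FBS DMEM, stimulated with 500 pg/mL TGF-beta after compound addition. %Activity was normalised to no-cell wells (complete cell-killing) and DMSO (no toxicity), and curves were fitted and classified.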
TGFb SMAD3 inh – blocks TGF-b signaling. HepG2 CAGA-GFP TGF-b/SMAD3 reporter, GFP fluorescence, 18 h; TGF-beta stimulated, 500 pg/mL final. Potency, µM (top dose mostly 46.1 µM), most hits filed as inhibitors. 410,000 compounds, 1.2% hits. AID 588855; further: nearly all actives have a fitted effect of over 65% in size
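First, reporter cells (HEPG2 CAGA-GFP) rested 2 h at 37 degrees C. Next, compounds were pinned in and TGF-beta added to 500 pg/mL final. After 18 h, GFP was imaged per cell and summed per well.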
TDP1 block – inhibitors of human tyrosyl-DNA phosphodiesterase TDP1. Q9NUW8. Potency, µM (titrated, usually from 130 µM), hits mostly inhibitors. 350,000 compounds, 0.28% hits. AID 485290. recombinant TDP1, AlphaScreen DNA substrate cleavage; further: nearly all actives have a fitted effect of over 40% in size
Target sequence (Q9NUW8 whole entry, looked up): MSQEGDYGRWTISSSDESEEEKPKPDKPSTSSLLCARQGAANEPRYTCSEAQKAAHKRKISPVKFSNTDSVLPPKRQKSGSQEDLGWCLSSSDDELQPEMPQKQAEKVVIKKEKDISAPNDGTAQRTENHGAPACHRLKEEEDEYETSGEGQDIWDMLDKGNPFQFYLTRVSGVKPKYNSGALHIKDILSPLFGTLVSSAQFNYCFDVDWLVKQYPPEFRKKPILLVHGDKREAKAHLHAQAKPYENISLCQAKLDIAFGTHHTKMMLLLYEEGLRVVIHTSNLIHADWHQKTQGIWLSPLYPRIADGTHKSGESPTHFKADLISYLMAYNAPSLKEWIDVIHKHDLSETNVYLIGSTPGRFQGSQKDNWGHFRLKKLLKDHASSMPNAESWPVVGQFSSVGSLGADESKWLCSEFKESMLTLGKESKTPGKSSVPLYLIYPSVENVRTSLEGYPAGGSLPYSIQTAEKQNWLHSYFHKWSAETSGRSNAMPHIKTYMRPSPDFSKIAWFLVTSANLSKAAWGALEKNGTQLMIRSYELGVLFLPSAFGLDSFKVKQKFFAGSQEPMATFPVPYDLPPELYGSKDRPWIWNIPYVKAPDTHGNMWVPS
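AlphaScreen read-out: signal falls as enzyme removes the 3' tyrosine-FITC from a 5'-biotinylated DNA oligo (15 nM, 5 min, RT). Enzyme was E. coli-made recombinant Tdp1 at 1 nM, exposed to compound for 15 min beforehand; beads 10 ug/ml, 10 min.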
DT40 TDP1 no CPT – qHTS for Inhibitors of human tyrosyl-DNA phosphodiesterase 1 (TDP1): qHTS in cells in absence of CPT; DT40 Tdp1-/- hTDP1 cells, no CPT, ATP luminescence, 48 h; Potency, µM (titrated, usually from 46.2 µM), usual class: inhibitors; 420,000 compounds, 15% hits; AID 686978, 2013; further: nearly all actives have a fitted effect of over 55% in size
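Camptothecin absent (DMSO only). Human TDP1-complemented DT40 knockout cells, 400 cells/well, 37 °C for minimum 48 hr; ATP measured via CellTiter-Glo, 30 min dark incubation, luminescence.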
IL1B secr inh – inhibitors of inflammasome signaling (IL-1 beta secretion) | THP-1 LPS/ATP IL-1B secretion, AlphaLISA, 16 h; hits give low values | 360,000 compounds, 4.7% hits | activity change, % at 57.5 µM; in the data active means activity change below about -50%; inconclusive means mostly about -30% to -49%
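THP-1 cells pretreated 1 hr with compounds (up to 57.5 uM final), then stimulated with LPS (250 ng/mL final) plus ATP (1.25 mM final); secreted IL-1B measured by AlphaLISA after 16 hr, decreased signal indicating inhibition.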
DT40 TDP1 CPT – DT40-hTDP1 cell growth loss with CPT; chicken DT40 Tdp1-/-;hTDP1 cells + 20 nM CPT, ATP luminescence, 48 h; 420,000 compounds, 12% hits; Potency, µM (top dose mostly 46.2 µM), usual class: inhibitors; AID 686979; further: nearly all actives have a fitted effect of over 55% in size
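Chicken DT40 Tdp1-/- cells stably complemented with human TDP1 were seeded at 400 cells/well in medium containing 20 nM camptothecin, exposed to pin-transferred compounds, and grown at 37 °C for at least 48 hr. Viability was read as ATP luminescence.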
Numbers stand for hits; 0 = inactive; ? = inconclusive; - = no result given; [ ] = another dose, or the depositor's remark. Sampled rows, rich in hits. Any-hit rate of the full collection: about 19%. Unless noted, the call rests on the fitted dose curve; in most records, active means well fitted curve in the direction sought with a large enough effect; inconclusive means small, poorly fitted or top-dose-only effect, or another doubt; inactive means no such curve, though single readings can be large; an effect the other way counts as inactive or inconclusive.

SMILES	HepG2 viability	TGFb SMAD3 inh	TDP1 block	DT40 TDP1 no CPT	IL1B secr inh	DT40 TDP1 CPT
CNC(=O)[C@H](C)/C=C/C(NC(=O)OCc1ccccc1)c1ccc(C(=O)OC)cc1 (stereo partly drawn)	-	-	0	-	-	-
N#C/C(=C/c1ccc(N2CCCCCC2)o1)c1ccc(F)cc1	0	0	-	4.6µM	-70	5.2µM
O=c1cc(-c2ccccc2O)oc2cc(O)cc(O)c12	-	-	0	21µM	-	30µM
COc1ccc(N2C(=O)CSC23C(=O)N(CC(=O)NC2CCCC2)c2ccccc23)cc1 (stereo not drawn)	0	0	0	0	0	0
CCCc1cc(C(=O)NNC(=S)NCC)c2ccccc2n1	0	0	0	?	0	?
CC(=O)Nc1ccc(NC(=O)CSc2ncc(C(=O)Nc3ccc(Cl)cc3)c(=O)n2C)cc1	0	0	0	?	0	?
CCN1CCC(N(Cc2ccc3c(c2)OCO3)C(=O)Nc2ccccc2OC)CC1	0	0	0	?	-	?
CCN(CC)CCOC(=O)c1ccc(NC(=O)c2cc3c(=O)n(CC)c4ccccc4c3s2)cc1	0	0	0	5.2µM	-	5.2µM
O=C(c1cccc(Br)c1)c1nc2ccccc2[nH]c1=O	0	0	-	0	0	0
O=C(Nc1nc(-c2ccc3c(c2)OCO3)cs1)C1COc2ccccc2O1 (stereo not drawn)	0	?	0	?	0	0
Cc1ccc(NC(=O)CSc2nc3c(c(=O)[nH]2)CCC3)cc1Cl	0	0	0	0	-	0
COc1ccc(C(=O)Nc2nc3c(s2)Cc2cc(OC)ccc2-3)cc1	0	0	0	?	-53	?
COc1ccccc1N1CCN(C(CNC(=O)C(=O)NCCc2ccccc2)c2cccnc2)CC1 (stereo not drawn)	0	0	0	8.2µM	-	10.3µM
Cc1cccc(CNC(=O)CS(=O)(=O)c2cccc3nsnc23)c1	0	0	0	0	-	0
COc1ccccc1Nc1nn2c(=O)c3ccc(C(=O)NCCC4=CCCCC4)cc3nc2s1	5µM	5µM	0	3.3µM	-	1.5µM
Cc1ccc(NC(=O)c2oc3ccc(S(=O)(=O)N4CCCCC4)cc3c2C)c(C)c1	0	0	0	0	-	0
COc1ccccc1N1CCN(c2ncnc3onc(C)c23)CC1	0	0	0	15µM	-	?
CC(C)N1CCN(c2ccc(OC[C@H]3CO[C@](Cn4cncn4)(c4ccc(Cl)cc4Cl)O3)cc2)CC1	13µM	?	-	?	0	?
Cc1ccc(-n2nnnc2SCC(=O)NCCc2ccccc2)cc1C	0	0	0	0	-	0
COc1ccc2c(c1)c1c(c(=O)n(-c3ccc(C)cc3)c(=O)n1CC(=O)N1CCCC1)n2C	0	0	0	21µM	-	16µM
COc1ccc(NC(=O)c2cc(-c3cc(F)ccc3OC)n[nH]2)cn1	0	0	-	?	-	?
CCCC[C@@H]1CNC(=S)N1CCc1cccc(F)c1	0	0	0	?	0	0
CC1CCN(Cc2c(C(=O)N/N=C/c3ccc(C(C)(C)C)cc3)nnn2-c2nonc2N)CC1	0	0	0	13µM	0	13µM
CCOc1ccc(CCNS(=O)(=O)c2cc(Br)cc3c2N(C(C)=O)CC3)cc1OCC	0	0	0	?	-	0
O=C1OC(CO)C(O)C(O)C1O (stereo not drawn)	-	-	0	-	-	-
SMILES	HepG2 viability	TGFb SMAD3 inh	TDP1 block	DT40 TDP1 no CPT	IL1B secr inh	DT40 TDP1 CPT
c1ccc2c(c1)ncn2CCC1CCCCC1	0	0	0	21µM	0	26µM
COc1ccc2[nH]c(C(=O)O)c(CCNC(C)=O)c2c1	0	0	0	0	0	0
COc1cccc2cc(-c3nc4sc(C(=O)Nc5ccc(F)cc5F)c(C)c4c(=O)[nH]3)c(=O)oc12	0	0	0	0	-	0
O=C(CCS(=O)(=O)c1cccc2nonc12)Nc1c(F)cccc1F	0	?	0	?	-	0
COc1cc(OC)cc(N2C(=O)CSC23C(=O)Nc2ccccc23)c1 (stereo not drawn)	0	0	0	-	-	-
C=CCNC(=O)/C(C#N)=C/c1ccc(SC)cc1	0	0	0	?	-57.4	0
Cc1ccc2[nH]c(CN3CCC(CO)(CC4CCCCO4)CC3)c(C)c2c1 (stereo not drawn)	0	0	0	?	-112.8	?
COc1cc2sc(-c3ccccc3OC)c(-c3ccc(OCCN4CCOCC4)cc3)c2cc1OC	0	0	0	?	0	?
COc1ccccc1CN1C[C@@H]2C[C@@H](c3ccccc3OC)N3CCC[C@@]23C1=O	0	0	-	?	0	16µM
Cc1cc2nc(-c3ccccc3)c(Cc3ccccc3)n2c(C)c1Br	0	?	-	?	0	23µM
O=C(NCc1ccccc1Cl)C1CCCN(C(=O)Nc2ccc(F)cc2)C1 (stereo not drawn)	0	0	0	0	0	?
CCCn1c(C2CC(=O)N(c3cc(OC)ccc3OC)C2)nc2ccccc21 (stereo not drawn)	0	0	0	?	0	21µM
COc1cccc(C2c3c(ncn(-c4ccc(-c5ccccc5)cc4)c3=N)Oc3ccc4ccccc4c32)c1 (stereo not drawn)	-	-	0	-	-	-
ClC(Cl)(c1nnnn1-c1ccccc1)c1nnnn1-c1ccccc1	11µM	?	0	2.6µM	-120	1.3µM
CCOc1ccc(CCNC(=O)c2nnc(Cc3cc(OC)c(OC)c(OC)c3)o2)cc1OCC	0	0	0	?	-	21µM
CC1CC=CC2C1C(=O)N(Cc1ccccc1)C2c1ccc2ccccc2c1-c1ccc(N(C)C)cc1 (stereo not drawn)	0	0	0	-	-	-
COc1cccc(N2CCN(C(=O)CCCCCNc3nc(=S)[nH]c4ccccc34)CC2)c1	0	?	0	9.2µM	-175	4.6µM
O=C(NCC1CCCO1)C(C(=O)c1ccccc1)n1ccccc1=O (stereo not drawn)	0	0	0	10µM	0	?
COCCC(=O)N1CCC(Oc2ccc(C(=O)N3CCCCCCC3)cc2)CC1	0	0	0	?	0	?
Nc1cc2c(cc1[N+](=O)[O-])-c1ccccc1C2=NO	0	?	-	8.2µM	0	20.6µM
CCCCN(C)CCNC(=O)c1cc(-c2ccc(Cl)s2)nc2ccccc12	0	0	0	23.1µM	-	23.1µM
COc1ccc(NC(=O)C#Cc2ccccc2)cc1OC	0	0	0	?	-71	6.5µM
CCOc1cccc(C(=O)Nc2ccc3oc(-c4ccncc4)nc3c2)c1	0	0	0[2.28 µM]	?	-	?
COc1cc(C2c3cc4c(cc3C(OC3OC5COC(C)O[C@@H]5C(O)C3O)C3COC(=O)C23)OCO4)cc(OC)c1O (stereo partly drawn)	-	-	0	0.146µM	-	0.184µM
